Compound activity as filed in PubChem BioAssay.
CCHF vOTU inh-1: CCHFV vOTU protease inhibition; 0.55% of 370,000 active; inhibition, % at 11.5 µM; AID 651958; Pep-AMC fluorescence; note: 0% = vehicle wells with enzyme and 100% = no enzyme wells
RecA splice inh: Mtb RecA intein splicing inhibition. cell-free RecA intein splicing, fluorescence. 0.75% of 290,000 active. inhibition, % (no concentration beside the values). AID 2221; in the data active = inhibition above about 30%;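 note: 0% = vehicle wells and 100% = reference inhibitor control wells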
Target sequence (P9WHJ3 whole entry, looked up, canonical isoform): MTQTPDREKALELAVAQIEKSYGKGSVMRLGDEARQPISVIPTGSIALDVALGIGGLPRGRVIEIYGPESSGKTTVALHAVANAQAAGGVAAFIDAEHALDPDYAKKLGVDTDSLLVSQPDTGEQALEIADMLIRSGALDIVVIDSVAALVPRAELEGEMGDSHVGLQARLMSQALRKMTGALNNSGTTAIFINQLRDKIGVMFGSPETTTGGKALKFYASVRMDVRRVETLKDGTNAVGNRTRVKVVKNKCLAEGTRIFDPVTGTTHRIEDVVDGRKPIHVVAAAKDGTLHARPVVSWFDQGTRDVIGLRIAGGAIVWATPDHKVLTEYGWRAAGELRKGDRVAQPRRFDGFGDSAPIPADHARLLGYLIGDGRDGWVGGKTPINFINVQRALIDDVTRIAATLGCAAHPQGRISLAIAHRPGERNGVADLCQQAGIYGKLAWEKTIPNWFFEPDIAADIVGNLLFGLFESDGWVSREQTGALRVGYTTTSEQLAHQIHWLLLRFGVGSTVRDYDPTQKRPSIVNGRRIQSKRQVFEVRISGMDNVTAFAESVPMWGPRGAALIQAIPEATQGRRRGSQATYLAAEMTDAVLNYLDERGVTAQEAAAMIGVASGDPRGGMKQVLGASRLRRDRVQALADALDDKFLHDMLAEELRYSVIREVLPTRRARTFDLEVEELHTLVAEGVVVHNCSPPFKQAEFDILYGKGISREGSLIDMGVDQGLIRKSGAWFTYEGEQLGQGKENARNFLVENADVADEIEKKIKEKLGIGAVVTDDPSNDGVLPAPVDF
Sa ugtP lethal: compounds lethal to S. aureus RN4220 ugtP deletion mutant. AID 1259309. growth inhibition, % (no concentration beside the values). OD600 growth, 16 h. 0.54% of 330,000 active; in the data active = growth inhibition above about 68%;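 note: plate controls were untreated wells for no effect and antibiotic for full effect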
Mtb hypoxia inh: reduces hypoxia-regulated biosensor signal in M. tuberculosis; 0.1% of 300,000 active; M. tuberculosis hypoxia-regulated fluorescent reporter, fluorescence; fluorescence inhibition, % (test concentration not listed); in the data active = fluorescence inhibition mostly above about 23%, no sharp cut-off; inactive = mostly below about 17%
Sa RN4220 lethal: kills Staphylococcus aureus RN4220. AID 1259311. inhibition, % (no concentration beside the values). 0.33% of 330,000 active. S. aureus RN4220 growth, OD600, 16 h; in the data active = inhibition above about 85%;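 note: plate controls were untreated cells for no effect and reference antibiotic for full effect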
BJeLR lethal: kills HRASV12-expressing BJeLR cells | AID 1554 | BJeLR (HRASV12) viability, CellTiter-Glo ATP luminescence, 48 h | 0.17% of 300,000 active | inhibition, % (concentration not given with the values); in the data active = inhibition above about 50%
CCHF vOTU inh-2: confirmation of CCHF virus vOTU protease inhibitors. shares compounds with CCHF vOTU inh-1. Recombinant CCHFV vOTU, Pep-AMC fluorescence. inhibition, % at 11.5 µM. 17% of 1,900 active. AID 686976
* = called active by the depositor; / = no result given. The list is not random: actives were taken first. Their share in the collection is about 1.6%. Cut-off read from the data, not from the text of the source, unless noted: active = inhibition above about 30%; inactive = the rest.

SMILES	CCHF vOTU inh-1	RecA splice inh	Sa ugtP lethal	Mtb hypoxia inh	Sa RN4220 lethal	BJeLR lethal	CCHF vOTU inh-2
COC(=O)C1=C(c2ccc(F)cc2OCc2ccccc2)CC2CCC1N2C(=O)NCc1ccc(C(F)(F)F)cc1 (configuration not stated)	/	/	6.3	10.1	-12.7	/	/
O=C1NC(Cc2cn(S(=O)(=O)c3ccccc3)c3ccccc23)C(=O)NC1Cc1ccccc1 (configuration not stated)	/	/	6.7	-1.4	5.8	/	/
CC(C)C1OC(CCc2ccccc2)Cc2[nH][nH]c(=O)c21 (configuration not stated)	32.8*	/	/	/	/	/	6.3
CC(=O)N(c1ccccc1C)c1ccccc1C	33.6*	/	11.5	11.5	7.0	/	-9.9
CCCCNC(=O)c1nc(C2CCN(S(=O)(=O)c3csc(C(=O)O)c3)CC2)oc1-c1ccccc1	29.6*	/	/	/	/	/	3.9
CC1CN(C(C)CO)C(=O)c2cccc(NS(=O)(=O)c3cccs3)c2OC1CN(C)C(=O)Nc1ccc(C(F)(F)F)cc1 (configuration not stated)	/	/	-28.5	2.1	4.1	/	/
CC(=O)[C@@H]1[C@@H]2C(=O)N(Cc3ccccc3)C(=O)[C@@H]2C2c3ccccc3C=CN21 (some centres not stated)	64.0*	-5.0	-0.3	11.0	6.6	-27.5	32.9*
COC(=O)c1ccc(C(NC(=O)OCc2ccccc2)C(F)=CC(C)C(=O)NCc2ccc(-c3ccccc3)cc2)cc1 (configuration not stated)	/	/	-8.3	12.5	-8.1	/	/
COc1cccc2c1C(=O)c1c(O)c3c(c(O)c1C2=O)C[C@](O)(C(C)=O)C[C@H]3O[C@@H]1C[C@@H](N)[C@@H](O)[C@@H](C)O1	31.3*	-1.9	/	/	/	67.6*	-7.1
CCOC(=O)C1CCN(C(=O)C2CCN(c3ncnc4c3nc3n4CCCCC3)CC2)CC1	6.3	-6.0	-8.7	-10.0	-0.5	-3.0	/
O=C(C=Cc1ccc2c(c1)OCO2)NC1(C(=O)Nc2ccc3c(c2)OCO3)CCCCC1	/	/	-6.0	3.4	3.0	/	/
COc1ccc(N)c2c1OCCC2=O	57.3*	-5.7	3.4	-4.2	-4.7	4.5	-12.9
CN(C)C=Nc1c(C(=O)c2ccccc2)sc2nccc(N(C)C)c12	29.5*	-0.7	5.4	-5.9	2.5	10.0	-2.1
COc1ccc(C=CC(=O)c2ccccc2O)cc1	/	/	7.6	6.2	8.7	/	/
CN1CCN(C(=O)CCN2C(=O)/C(=C/c3cccc(Br)c3)SC2=S)CC1	-9.5	3.8	-6.6	-4.4	0.6	4.4	/
CC(=O)c1ccccc1OCCCN1CCCCC1	4.5	0.4	-8.8	/	2.6	-7.1	/
O=[N+]([O-])c1ccc(N/N=C/c2ccc(O)c(O)c2O)c(S(=O)(=O)N2CCOCC2)c1	34.3*	/	/	/	/	-1.1	4.3
CCC[C@@H](CN1CCC[C@H]1CN1C(N)=NC[C@@H]1Cc1ccccc1)N1C[C@@H](Cc2ccccc2)N(CCc2ccc(Cl)c(Cl)c2)C1=N	4.5	/	/	/	/	/	/
Cc1ccc(SCC(=O)OCC(=O)N(CCC#N)c2ccccc2)cc1C	2.6	6.2	0.7	-2.3	5.7	7.0	/
O=[N+]([O-])c1c(NCCCO)cc(N2CCCCCC2)c2nonc12	22.2	7.8	17.3	7.0	-2.6	3.0	/
COc1ccc(/C=C2\COc3ccccc3C2=O)cc1OC	9.0	7.8	6.3	4.1	24.4	-3.0	/
CC1CN(C(C)CO)C(=O)c2cc(NC(=O)Nc3ccc4c(c3)OCO4)ccc2OC1CN(C)S(C)(=O)=O (configuration not stated)	/	/	-4.2	4.6	0.6	/	/
CN(C(=S)Nc1cccnc1)c1ccc(O)cc1	48.9*	-0.8	-3.8	-1.3	2.2	0.3	-14.7
COC(=O)C1=C(c2ccc3ccccc3c2)CC2CCC1N2C(=O)NC1CC1 (configuration not stated)	/	/	-8.6	6.4	1.2	/	/
Cc1ccccc1CN1CC2CC(c3cnc(N4CCOCC4)s3)N3CCC[C@@]23C1=O (some centres not stated)	/	/	-3.0	8.5	2.4	/	/
SMILES	CCHF vOTU inh-1	RecA splice inh	Sa ugtP lethal	Mtb hypoxia inh	Sa RN4220 lethal	BJeLR lethal	CCHF vOTU inh-2
Cc1cc2nc(/C=C/c3nc4cc(C)c(C)cc4[nH]3)[nH]c2cc1C	-30.2	-12.1	/	/	/	-11.4	/
C#CCN1CC(COc2ccccc2)Oc2cccc(Oc3ccc(SC)c(C)c3)c2S1(=O)=O (configuration not stated)	31.0*	/	/	/	/	/	-12.6
CCOC(=O)c1oc2c(c1C)C(=O)CCC2	-1.0	1.3	-1.4	5.7	2.7	5.0	/
COC(=O)C1=C(c2cccc(OCc3ccccc3)c2)CC2CCC1N2C(=O)NCc1cc(C)oc1C(F)(F)F (configuration not stated)	/	/	0.6	4.8	-4.5	/	/
COc1ccc(-n2nc3c(c2NC(=O)C(C)Cl)CSC3)cc1 (configuration not stated)	12.5	10.2	-3.9	3.5	4.3	-0.3	/
O=C1C[C@@H](O)[C@H](O)c2cccc(O)c21	45.4*	/	/	/	/	/	-1.9
CN(C(=S)Nc1ccc(SC(F)F)cc1)c1ccc(O)cc1	29.5*	-2.5	-0.4	/	0.6	-7.3	-28.8
CC12CCC(C(=NO)C1=O)C2(C)C (configuration not stated)	35.6*	/	3.3	6.3	4.7	/	-17.1
CCCCC1COCCS(=O)(=O)N1Cc1ccc(C)cc1 (configuration not stated)	/	/	-9.1	7.4	5.0	/	/
O=C(CSCc1ccc(Cl)cc1)Nc1ccc(-c2nnc(-c3ccccc3)o2)cc1	31.6*	1.8	/	/	/	7.4	-16.3
Cc1ccc(N2C(=O)[C@@H]3[C@H](C2=O)C2c4ccccc4C=CN2[C@@H]3C(=O)c2ccco2)c(C)c1 (some centres not stated)	95.1*	4.2	-4.2	/	1.4	1.6	53.0*
Nc1[nH][nH]c(=O)c1N=Nc1cccc(Cl)c1	31.7*	3.9	-0.5	12.0	11.1	9.9	11.1
O=C(Oc1ccc2c(c1)OCO2)c1cc2c(s1)CCC2	46.5*	3.7	27.3	4.5	10.6	1.2	-9.4
O=c1oc2ccccc2c(Nc2cc3ccccc3cc2O)c1[N+](=O)[O-]	30.0*	0.2	2.6	20.1	-4.9	1.4	-9.6
COc1cc(/C=C2/C(=O)N(c3ccc(C(=O)O)cc3)N=C2C)cc(OC)c1O	67.2*	2.1	2.9	-3.9	1.1	7.9	-13.6
CCOC(=O)N(CC)c1ccc(C(O)(C(=O)OCC)C(F)(F)F)cc1 (configuration not stated)	30.6*	-0.6	0.6	4.4	0.4	-0.1	-11.6
COc1cc(/C=C2\C(=O)NN(c3ccc(C)cc3)C2=O)cc([N+](=O)[O-])c1O	13.8	0.8	6.4	4.1	2.8	-0.6	/
Cc1cccnc1Sc1c([N+](=O)[O-])ncn1C	2.4	/	-2.5	-5.4	1.0	-0.5	/
CC1CCCN(c2ccc(C(=O)NCc3ccc4c(c3)OCO4)cc2[N+](=O)[O-])C1 (configuration not stated)	30.8*	5.0	2.0	10.7	-6.4	-0.6	-12.5
O=C(CSCc1ccc(F)cc1)Nc1ccc(F)cc1	5.1	2.5	0.4	11.3	5.1	1.2	/
COC(=O)C1=C(C)N(Cc2ccc(C(F)(F)F)cc2)C(=NCc2ccc(OC)cc2)NC1c1ccccc1 (configuration not stated)	30.2*	/	/	/	/	/	-0.8
CCCOc1ccc(C(O)=C2C(=O)C(=O)N(CCN(C)C)C2c2ccco2)cc1 (configuration not stated)	/	/	1.0	12.9	1.9	/	/
